# Data as given in publication PMC7862700, “An all-to-all approach to the identification of sequence-specific readers for epigenetic DNA modifications on cytosine”.
# How the values were obtained:
# Assay in all cases: DAPPL (digital affinity profiling via proximity ligation, sequencing); 10 mM Tris-HCl pH 7.5, 50 mM NaCl, 1 mM DTT, 4% glycerol, room temperature, 30 min; GST-TFs on glutathione beads, 16-mer random dsDNA library, 0.1% formaldehyde crosslink after washing; high values mean tight binding
# [1] = target: T1, FEV (Homo sapiens, UniProt Q99581 1-238); details: protein: recombinant; tags: N-terminal GST; dsDNA, one strand shown
# T1 sequence: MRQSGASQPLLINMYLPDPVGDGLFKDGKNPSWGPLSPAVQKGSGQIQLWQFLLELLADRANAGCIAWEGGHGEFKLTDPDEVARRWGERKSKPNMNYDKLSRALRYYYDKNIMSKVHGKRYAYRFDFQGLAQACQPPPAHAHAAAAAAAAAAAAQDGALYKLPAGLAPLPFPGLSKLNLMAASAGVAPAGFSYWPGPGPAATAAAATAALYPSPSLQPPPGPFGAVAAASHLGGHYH
# Summary of the method: (§1)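 GST fusions of human transcription factors were expressed in yeast and captured with glutathione beads. Once given DNA barcodes and pooled alongside a tag-only sample, they were incubated for 30 min at room temperature with 200 nmole of a random double-stranded 16-mer DNA library in Tris/NaCl/DTT/glycerol buffer, then washed, crosslinked (0.1% formaldehyde), proximity-ligated, PCR-amplified and sequenced on an Illumina NextSeq500. The binding signal of each hexamer is its read frequency for a factor divided by its frequency for the tag-only sample.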
# [2] = target: ETV5 (Homo sapiens, UniProt P41161 1-510); details: protein: recombinant; tags: N-terminal GST; dsDNA, one strand shown
# Summary of the method: as §1
# [3] = target: HSF1 (Homo sapiens, UniProt Q00613 1-529); details: protein: recombinant; tags: N-terminal GST; chain copies: 3; dsDNA, one strand shown
# Summary of the method: as §1
# [4] = target: T2, SPIC (Homo sapiens, UniProt Q8N5J4 1-248); details: protein: recombinant; tags: N-terminal GST; dsDNA, one strand shown
# T2 sequence: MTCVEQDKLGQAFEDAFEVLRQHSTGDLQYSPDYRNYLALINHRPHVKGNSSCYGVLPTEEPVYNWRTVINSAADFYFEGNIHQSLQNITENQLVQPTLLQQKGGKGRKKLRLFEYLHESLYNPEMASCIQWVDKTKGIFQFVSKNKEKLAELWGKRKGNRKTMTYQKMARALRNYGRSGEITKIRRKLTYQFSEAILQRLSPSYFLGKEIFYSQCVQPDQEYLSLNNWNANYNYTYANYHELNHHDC
# Summary of the method: as §1
# [5] = target: ELF4 (Homo sapiens, UniProt Q99607 1-663); details: protein: recombinant; tags: N-terminal GST; dsDNA, one strand shown
# Summary of the method: as §1
# [6] = target: T3, ELK4 (Homo sapiens, UniProt P28324-2 1-405); details: protein: recombinant; tags: N-terminal GST; dsDNA, one strand shown
# T3 sequence: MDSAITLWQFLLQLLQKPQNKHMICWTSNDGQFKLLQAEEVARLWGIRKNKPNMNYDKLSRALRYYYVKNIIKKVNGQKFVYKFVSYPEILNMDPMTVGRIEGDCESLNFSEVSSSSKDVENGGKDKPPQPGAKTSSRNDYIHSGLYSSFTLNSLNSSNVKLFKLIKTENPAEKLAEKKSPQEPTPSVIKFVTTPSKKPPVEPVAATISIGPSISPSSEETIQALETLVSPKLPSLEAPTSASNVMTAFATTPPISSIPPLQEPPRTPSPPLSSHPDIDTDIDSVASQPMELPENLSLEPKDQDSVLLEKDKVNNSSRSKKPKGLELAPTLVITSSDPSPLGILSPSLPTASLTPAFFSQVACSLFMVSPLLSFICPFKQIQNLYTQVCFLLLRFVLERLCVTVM
# Summary of the method: as §1
# [7] = target: T4, ETV2 (Homo sapiens, UniProt O00321 1-342); details: protein: recombinant; tags: N-terminal GST; dsDNA, one strand shown
# T4 sequence: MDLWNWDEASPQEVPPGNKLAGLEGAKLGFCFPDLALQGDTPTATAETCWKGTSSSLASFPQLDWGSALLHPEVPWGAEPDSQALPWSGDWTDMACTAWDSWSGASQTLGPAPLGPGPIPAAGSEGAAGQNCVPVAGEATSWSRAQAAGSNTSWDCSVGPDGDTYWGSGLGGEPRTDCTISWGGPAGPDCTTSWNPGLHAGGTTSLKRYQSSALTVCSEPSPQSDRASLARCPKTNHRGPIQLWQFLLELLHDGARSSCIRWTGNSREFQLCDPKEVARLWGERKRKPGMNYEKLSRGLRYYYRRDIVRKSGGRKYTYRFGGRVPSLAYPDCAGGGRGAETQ
# Summary of the method: as §1
# [8] = target: T5, ELF3 (Homo sapiens, UniProt P78545 1-371); details: protein: recombinant; tags: N-terminal GST; dsDNA, one strand shown
# T5 sequence: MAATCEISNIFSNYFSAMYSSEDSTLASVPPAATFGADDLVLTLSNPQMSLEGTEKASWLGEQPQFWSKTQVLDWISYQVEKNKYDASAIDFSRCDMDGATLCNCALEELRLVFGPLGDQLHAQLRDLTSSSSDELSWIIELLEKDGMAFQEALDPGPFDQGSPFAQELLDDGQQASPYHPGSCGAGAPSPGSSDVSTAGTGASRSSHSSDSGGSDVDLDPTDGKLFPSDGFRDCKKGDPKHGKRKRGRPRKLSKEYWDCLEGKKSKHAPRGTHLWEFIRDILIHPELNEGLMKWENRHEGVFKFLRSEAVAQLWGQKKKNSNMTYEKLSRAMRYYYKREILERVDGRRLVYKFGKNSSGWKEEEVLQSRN
# Summary of the method: as §1
# [9] = target: CRX (Homo sapiens, UniProt O43186 1-299); details: protein: recombinant; tags: N-terminal GST; dsDNA, one strand shown
# Summary of the method: as §1
# [10] = target: ETV1 (Homo sapiens, UniProt P50549 1-477); details: protein: recombinant; tags: N-terminal GST; dsDNA, one strand shown
# Summary of the method: as §1
# [11] = target: T6, ERF (Homo sapiens, UniProt P50548 1-548); details: protein: recombinant; tags: N-terminal GST; dsDNA, one strand shown
# T6 sequence: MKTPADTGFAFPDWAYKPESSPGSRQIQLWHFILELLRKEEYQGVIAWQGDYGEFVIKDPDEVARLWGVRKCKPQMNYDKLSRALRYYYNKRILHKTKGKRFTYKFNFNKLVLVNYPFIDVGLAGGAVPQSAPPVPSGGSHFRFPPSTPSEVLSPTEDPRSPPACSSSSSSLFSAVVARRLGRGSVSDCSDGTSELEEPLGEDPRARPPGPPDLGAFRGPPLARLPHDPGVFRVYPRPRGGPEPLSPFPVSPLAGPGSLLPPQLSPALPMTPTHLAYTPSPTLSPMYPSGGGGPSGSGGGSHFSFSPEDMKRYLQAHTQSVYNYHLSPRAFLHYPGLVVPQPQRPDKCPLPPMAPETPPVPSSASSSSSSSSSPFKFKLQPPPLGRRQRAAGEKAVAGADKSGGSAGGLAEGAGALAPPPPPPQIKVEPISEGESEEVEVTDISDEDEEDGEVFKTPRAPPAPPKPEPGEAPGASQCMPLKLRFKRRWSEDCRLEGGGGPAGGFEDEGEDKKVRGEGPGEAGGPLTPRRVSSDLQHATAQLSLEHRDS
# Summary of the method: as §1
# [12] = target: T7, ETV3L (Homo sapiens, UniProt Q6ZN32 1-361); details: protein: recombinant; tags: N-terminal GST; dsDNA, one strand shown
# T7 sequence: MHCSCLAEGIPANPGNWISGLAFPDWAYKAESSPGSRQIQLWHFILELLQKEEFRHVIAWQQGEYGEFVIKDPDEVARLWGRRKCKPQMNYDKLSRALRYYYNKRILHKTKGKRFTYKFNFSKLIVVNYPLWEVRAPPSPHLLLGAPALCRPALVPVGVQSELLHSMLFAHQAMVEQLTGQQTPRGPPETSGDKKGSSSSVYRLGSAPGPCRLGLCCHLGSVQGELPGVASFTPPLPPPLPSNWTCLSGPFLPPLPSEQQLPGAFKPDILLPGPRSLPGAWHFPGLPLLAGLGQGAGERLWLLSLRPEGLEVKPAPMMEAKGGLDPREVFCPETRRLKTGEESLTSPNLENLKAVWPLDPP
# Summary of the method: as §1
# [13] = target: T8, ETS2 (Homo sapiens, UniProt P15036 1-469); details: protein: recombinant; tags: N-terminal GST; dsDNA, one strand shown
# T8 sequence: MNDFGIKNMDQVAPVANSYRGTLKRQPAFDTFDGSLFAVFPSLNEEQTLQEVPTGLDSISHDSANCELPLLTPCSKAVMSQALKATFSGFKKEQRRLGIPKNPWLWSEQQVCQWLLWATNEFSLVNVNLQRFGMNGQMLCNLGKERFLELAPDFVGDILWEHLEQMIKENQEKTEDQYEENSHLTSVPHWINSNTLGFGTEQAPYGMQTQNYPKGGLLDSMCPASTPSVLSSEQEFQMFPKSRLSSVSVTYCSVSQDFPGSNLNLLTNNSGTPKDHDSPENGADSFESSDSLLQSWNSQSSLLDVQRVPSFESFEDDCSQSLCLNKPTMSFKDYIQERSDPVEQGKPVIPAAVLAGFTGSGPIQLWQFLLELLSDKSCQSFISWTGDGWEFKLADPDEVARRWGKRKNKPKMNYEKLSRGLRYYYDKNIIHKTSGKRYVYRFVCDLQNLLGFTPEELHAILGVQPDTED
# Summary of the method: as §1
# [14] = target: T9, SPDEF (Homo sapiens, UniProt O95238 1-335); details: protein: recombinant; tags: N-terminal GST; dsDNA, one strand shown
# T9 sequence: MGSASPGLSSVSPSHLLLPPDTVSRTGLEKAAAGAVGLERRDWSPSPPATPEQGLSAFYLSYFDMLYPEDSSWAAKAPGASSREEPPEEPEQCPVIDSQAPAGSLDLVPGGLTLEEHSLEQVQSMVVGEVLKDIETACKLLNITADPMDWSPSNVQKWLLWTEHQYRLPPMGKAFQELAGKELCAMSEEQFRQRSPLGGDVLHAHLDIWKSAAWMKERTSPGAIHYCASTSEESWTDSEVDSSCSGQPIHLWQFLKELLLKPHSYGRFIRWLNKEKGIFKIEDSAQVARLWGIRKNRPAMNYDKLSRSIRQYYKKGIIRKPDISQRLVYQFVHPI
# Summary of the method: as §1
# [15] = target: T10, ETV7 (Homo sapiens, UniProt Q9Y603 1-341); details: protein: recombinant; tags: N-terminal GST; dsDNA, one strand shown
# T10 sequence: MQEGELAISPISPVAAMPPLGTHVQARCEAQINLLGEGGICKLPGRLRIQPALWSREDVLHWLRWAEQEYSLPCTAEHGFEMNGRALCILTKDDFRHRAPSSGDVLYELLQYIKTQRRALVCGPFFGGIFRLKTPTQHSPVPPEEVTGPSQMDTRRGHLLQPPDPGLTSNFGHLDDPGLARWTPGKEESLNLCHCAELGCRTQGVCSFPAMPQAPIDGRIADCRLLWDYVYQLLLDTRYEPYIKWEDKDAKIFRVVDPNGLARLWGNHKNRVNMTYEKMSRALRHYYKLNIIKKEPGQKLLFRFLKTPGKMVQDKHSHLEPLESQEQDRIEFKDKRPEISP
# Summary of the method: as §1
# [16] = target: T11, ELF5 (Homo sapiens, UniProt Q9UKW6-2 1-255); details: protein: recombinant; tags: N-terminal GST; dsDNA, one strand shown
# T11 sequence: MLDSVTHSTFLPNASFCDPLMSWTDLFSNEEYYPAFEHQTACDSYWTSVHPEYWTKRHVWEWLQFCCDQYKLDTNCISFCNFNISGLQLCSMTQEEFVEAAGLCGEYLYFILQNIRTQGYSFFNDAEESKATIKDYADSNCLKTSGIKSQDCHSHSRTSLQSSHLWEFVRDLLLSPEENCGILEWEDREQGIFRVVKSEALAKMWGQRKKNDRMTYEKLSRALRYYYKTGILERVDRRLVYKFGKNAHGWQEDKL
# Summary of the method: as §1
# [17] = target: T12, ETV3 (Homo sapiens, UniProt P41162-2 1-143); details: protein: recombinant; tags: N-terminal GST; dsDNA, one strand shown
# T12 sequence: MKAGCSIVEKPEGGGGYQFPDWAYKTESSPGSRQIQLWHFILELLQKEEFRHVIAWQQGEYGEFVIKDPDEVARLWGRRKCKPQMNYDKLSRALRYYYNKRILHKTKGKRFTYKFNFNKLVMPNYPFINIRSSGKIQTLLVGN
# Summary of the method: as §1
# [18] = target: ETV6 (Homo sapiens, UniProt P41212 1-452); details: protein: recombinant; tags: N-terminal GST; dsDNA, one strand shown
# Summary of the method: as §1
# Chain of ETV5 (P41161 whole entry): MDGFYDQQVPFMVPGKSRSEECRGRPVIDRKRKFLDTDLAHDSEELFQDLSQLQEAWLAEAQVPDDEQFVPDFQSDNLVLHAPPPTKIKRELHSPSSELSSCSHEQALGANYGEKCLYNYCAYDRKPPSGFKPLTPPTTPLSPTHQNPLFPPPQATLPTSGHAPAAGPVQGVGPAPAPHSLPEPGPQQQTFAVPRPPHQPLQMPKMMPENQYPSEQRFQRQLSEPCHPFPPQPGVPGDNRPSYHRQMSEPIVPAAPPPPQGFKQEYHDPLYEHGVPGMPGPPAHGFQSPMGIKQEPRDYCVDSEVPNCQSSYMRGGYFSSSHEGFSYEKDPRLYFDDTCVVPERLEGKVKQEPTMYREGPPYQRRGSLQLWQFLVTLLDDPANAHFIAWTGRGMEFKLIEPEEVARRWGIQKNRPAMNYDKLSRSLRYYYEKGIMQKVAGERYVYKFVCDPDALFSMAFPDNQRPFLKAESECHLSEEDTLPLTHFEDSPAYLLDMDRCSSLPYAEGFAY
# Chain of ELF4 (Q99607 whole entry): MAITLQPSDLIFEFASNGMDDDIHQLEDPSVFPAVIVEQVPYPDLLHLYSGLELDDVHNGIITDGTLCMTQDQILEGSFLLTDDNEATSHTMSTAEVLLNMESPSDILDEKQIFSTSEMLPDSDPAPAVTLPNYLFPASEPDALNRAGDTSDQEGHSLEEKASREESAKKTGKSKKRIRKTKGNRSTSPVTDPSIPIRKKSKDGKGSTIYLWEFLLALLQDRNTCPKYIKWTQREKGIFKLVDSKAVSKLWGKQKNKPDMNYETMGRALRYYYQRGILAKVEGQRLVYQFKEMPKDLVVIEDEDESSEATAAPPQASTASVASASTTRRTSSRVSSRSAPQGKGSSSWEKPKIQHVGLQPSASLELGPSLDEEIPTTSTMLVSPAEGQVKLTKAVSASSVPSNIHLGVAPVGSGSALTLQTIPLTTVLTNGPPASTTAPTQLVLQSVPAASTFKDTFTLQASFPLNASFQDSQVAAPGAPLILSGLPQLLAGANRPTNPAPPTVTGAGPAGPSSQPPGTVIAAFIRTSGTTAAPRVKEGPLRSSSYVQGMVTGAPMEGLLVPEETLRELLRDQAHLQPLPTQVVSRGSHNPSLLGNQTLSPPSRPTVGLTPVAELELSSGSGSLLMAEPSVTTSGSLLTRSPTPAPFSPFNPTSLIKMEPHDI
# Chain of ETV1 (P50549 whole entry): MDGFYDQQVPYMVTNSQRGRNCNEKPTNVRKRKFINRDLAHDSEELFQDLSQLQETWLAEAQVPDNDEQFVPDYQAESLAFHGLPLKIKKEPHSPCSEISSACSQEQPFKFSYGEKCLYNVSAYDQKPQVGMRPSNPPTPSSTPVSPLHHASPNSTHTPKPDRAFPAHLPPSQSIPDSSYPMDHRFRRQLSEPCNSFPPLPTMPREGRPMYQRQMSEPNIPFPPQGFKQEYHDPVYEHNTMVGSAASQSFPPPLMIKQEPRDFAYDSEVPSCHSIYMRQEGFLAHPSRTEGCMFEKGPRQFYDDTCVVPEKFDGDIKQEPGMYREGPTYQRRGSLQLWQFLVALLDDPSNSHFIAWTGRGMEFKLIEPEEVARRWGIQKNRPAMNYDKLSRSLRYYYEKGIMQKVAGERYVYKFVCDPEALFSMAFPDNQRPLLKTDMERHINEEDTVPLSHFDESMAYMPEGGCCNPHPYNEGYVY
# Chain of HSF1 (Q00613 whole entry): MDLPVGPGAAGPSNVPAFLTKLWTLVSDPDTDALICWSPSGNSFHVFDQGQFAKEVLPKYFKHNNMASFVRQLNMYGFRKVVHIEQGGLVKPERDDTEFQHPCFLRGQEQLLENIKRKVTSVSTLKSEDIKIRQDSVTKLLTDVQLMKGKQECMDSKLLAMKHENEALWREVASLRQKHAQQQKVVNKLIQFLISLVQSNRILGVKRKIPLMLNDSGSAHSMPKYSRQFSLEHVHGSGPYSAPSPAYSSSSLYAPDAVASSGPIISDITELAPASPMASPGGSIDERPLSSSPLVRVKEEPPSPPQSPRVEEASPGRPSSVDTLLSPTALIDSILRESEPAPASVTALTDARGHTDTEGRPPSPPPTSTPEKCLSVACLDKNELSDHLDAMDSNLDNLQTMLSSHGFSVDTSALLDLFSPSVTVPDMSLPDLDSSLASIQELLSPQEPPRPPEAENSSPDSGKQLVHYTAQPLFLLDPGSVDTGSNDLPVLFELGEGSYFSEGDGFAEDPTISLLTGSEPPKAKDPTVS
# Chain of CRX (O43186 whole entry): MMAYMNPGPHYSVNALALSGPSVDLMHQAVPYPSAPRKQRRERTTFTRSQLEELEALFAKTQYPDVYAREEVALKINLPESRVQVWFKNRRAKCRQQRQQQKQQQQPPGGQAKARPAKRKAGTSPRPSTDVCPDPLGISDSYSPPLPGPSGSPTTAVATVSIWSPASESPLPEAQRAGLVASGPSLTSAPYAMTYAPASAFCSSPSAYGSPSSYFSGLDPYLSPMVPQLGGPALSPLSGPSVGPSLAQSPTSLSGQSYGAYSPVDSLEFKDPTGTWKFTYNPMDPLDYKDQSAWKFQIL
# Chain of ETV6 (P41212 whole entry): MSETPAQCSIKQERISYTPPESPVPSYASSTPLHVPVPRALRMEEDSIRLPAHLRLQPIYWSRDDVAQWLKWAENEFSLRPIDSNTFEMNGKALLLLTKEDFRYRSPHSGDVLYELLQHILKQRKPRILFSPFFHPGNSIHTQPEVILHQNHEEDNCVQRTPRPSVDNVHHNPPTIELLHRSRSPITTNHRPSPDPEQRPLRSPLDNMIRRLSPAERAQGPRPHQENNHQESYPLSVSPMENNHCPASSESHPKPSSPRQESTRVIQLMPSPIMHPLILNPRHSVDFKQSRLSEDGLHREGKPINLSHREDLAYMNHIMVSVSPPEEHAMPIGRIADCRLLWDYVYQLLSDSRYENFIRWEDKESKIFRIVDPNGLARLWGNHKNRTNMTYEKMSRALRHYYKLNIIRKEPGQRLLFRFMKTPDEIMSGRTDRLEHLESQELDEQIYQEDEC
sequence,measurement,setting,value
TAACAT,binding signal,[1],"1.32 fold enrichment (6-mer frequency, TF over GST control)"
same,binding signal,[2],"1.36 fold enrichment (6-mer frequency, TF over GST control)"
same,binding signal,[3],"1.29 fold enrichment (6-mer frequency, TF over GST control)"
same,binding signal,[4],"1.46 fold enrichment (6-mer frequency, TF over GST control)"
same,binding signal,[5],"1.37 fold enrichment (6-mer frequency, TF over GST control)"
same,binding signal,[6],"1.29 fold enrichment (6-mer frequency, TF over GST control)"
same,binding signal,[7],"1.39 fold enrichment (6-mer frequency, TF over GST control)"
same,binding signal,[8],"1.5 fold enrichment (6-mer frequency, TF over GST control)"
same,binding signal,[9],"1.57 fold enrichment (6-mer frequency, TF over GST control)"
same,binding signal,[10],"1.37 fold enrichment (6-mer frequency, TF over GST control)"
same,binding signal,[11],"1.33 fold enrichment (6-mer frequency, TF over GST control)"
same,binding signal,[12],"1.32 fold enrichment (6-mer frequency, TF over GST control)"
same,binding signal,[13],"1.28 fold enrichment (6-mer frequency, TF over GST control)"
same,binding signal,[14],"1.34 fold enrichment (6-mer frequency, TF over GST control)"
same,binding signal,[15],"1.3 fold enrichment (6-mer frequency, TF over GST control)"
same,binding signal,[16],"1.35 fold enrichment (6-mer frequency, TF over GST control)"
same,binding signal,[17],"1.26 fold enrichment (6-mer frequency, TF over GST control)"
same,binding signal,[18],"1.4 fold enrichment (6-mer frequency, TF over GST control)"
